Tested on: LXRb:RXRa (NR concentration 270 nM, RXRa partner concentration 90 nM)
Assay: PBM binding z-score (relative to random genomic background probes); higher = stronger binding; sequences stand for … in GC…GCGATTGACAGCGTAGAATGAAGG
How it was run: (§1)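 Scanned fluorescence from custom Agilent 4×180K protein-binding microarrays was regression-normalized. Binding z-scores use random background probes as reference. Ligand-free nuclear receptor dimers were incubated on the arrays for 1 h and detected with antibodies against each partner (one per run).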

| Sequence | PBM binding z-score |
| --- | --- |
| CCTTACGGGACACTGACAGGTTATAGCATTTGGA | 0.0675 |
| AGAACGAGGGCAATGAGTTGAGAGCACGGGTGGC | -0.251 |
| CCTGCTAGGTCAATGGTCGGCTAAAGCAGCTCGC | 1.14 |
| CCGACTGGGGCTAAGGTTACCATACTCAGTACGA | 0.815 |
| CTTCCAAGGTCAATGCTAGGTCAGTGAAAGCATT | 4.25 |
| CATACTGGGCCAAAGGTCATTGATTCCAATGCTC | 5.17 |
| AGAACGAGGGCACGCTGAGTTGCTAGCAGAGTAG | -0.279 |
| CCTCGGAGGACCACAGGAGGTCAGAGCTGCCAGA | 1.3 |
| AGTCAAAGTTCAGGACGAGGTTACGTAAAGCACG | 2.7 |
| TCTAGTTGGTCACGGACGTCACACACGACGGGTA | 0.406 |
| TAGCCTAGGTCATTGCGCCAGTATAGTACGCATC | 2.41 |
| TCTTTTAGATCAAGCAGGTTAAGAAAGCCTGAGT | 0.588 |
| CATACAGGGTCAGCTAGGCCACAGTAGGGACGGC | 2.31 |
| GCTAGTTGGTCAGTAAAAGGTCACACGCCGGTCG | 4.1 |
| ACAGACAAGTGAGTGAAGGTAACTCAGCTGGACG | -0.57 |
| CCTACTGGGCCATTCAGAGGTCTTTGATCATATG | -0.49 |
| CCGACTGGGGTAGAAAGGTTACCATACCATCCGG | 1.06 |
| CCGACTGGGGCATAAGGTTAGCATAAGCCAGCCC | -0.254 |
| CGTCAAAGTTCCACTAAGGTAACGTAAAGCACGC | 0.0124 |
| CCGACTGGGGCAGATAGGTTACCATACCATCCGG | -0.154 |

| Sequence | PBM binding z-score |
| --- | --- |
| CATACAGGGTCAGCTAGGCGAGAGTAGGGACGGC | 2.08 |
| GGAACGAGGGCAAGTTGATCGCAGAGTTTGATGG | 0.128 |
| ACAGACAGGTGATGAAGCTAACTCAGGCTATCAT | -0.472 |
| GCATATAGGTAATACAAGGTAAAAGTCCGATTGT | -0.189 |
| TCTGGGAGGACACGAAAGGTCAGAGCTCGACATC | 3.11 |
| CCGACTGGGGCAAAGTTACCATAACGCACAGCCA | -0.362 |
| AGAATGAGGTTAAGATGAGGGAAACAGAATACAT | 1.84 |
| ATATGTAGATTATCGGGTCATTCAGTTTGCGCAT | 2.47 |
| TCATATTGGTAAAGGTGAAAGTCGAACGATATGA | 1.19 |
| TCTCGGAGCACACGAAGGTCAGAGCTTTCCAGAG | 0.706 |
| CAAACTAGGTCAAGAGATCAAAGTCCGCTTCCCG | 1.95 |
| ATCGAAAGGTCGAGGGTGAGTATACCCACCCGAA | 2.57 |
| CAGCCTAGGTCAGGGCCAGTATTGGAGGAACGTT | 0.567 |
| ATCGAAAGGTCGAAGGTGAGTGTACCCACCCGAA | 2.8 |
| CGAACTAGGTTAAGGACAGTGAATCTCCGCACGC | -0.172 |
| TCATATAGGTAATACAGGTGAAAGCCGGCATCTA | 1.21 |
| CCTGCTAGGTCATCGTCAGCTAATCTACAGTATG | 1.87 |
| TCTTGGAGATCAACAGGAGGTTAAGAAAGATCGA | 0.942 |
| GCGACTGGGGCAAAGCAGGTTACCATAAGGTTGG | 0.0291 |
| TAGCCTAGGTCATGGACCAGTATACCACGCGAAC | 2.46 |

Tested on: LXRb homodimer (NR concentration 270 nM)
Assay: as above
How it was run: as §1

| Sequence | PBM binding z-score |
| --- | --- |
| CCTTACGGGACACTGACAGGTTATAGCATTTGGA | -0.248 |
| AGAACGAGGGCAATGAGTTGAGAGCACGGGTGGC | -0.332 |
| CCTGCTAGGTCAATGGTCGGCTAAAGCAGCTCGC | -0.355 |
| CCGACTGGGGCTAAGGTTACCATACTCAGTACGA | -0.943 |
| CTTCCAAGGTCAATGCTAGGTCAGTGAAAGCATT | 1.7 |
| CATACTGGGCCAAAGGTCATTGATTCCAATGCTC | 1.29 |
| AGAACGAGGGCACGCTGAGTTGCTAGCAGAGTAG | -1.02 |
| CCTCGGAGGACCACAGGAGGTCAGAGCTGCCAGA | -0.715 |
| AGTCAAAGTTCAGGACGAGGTTACGTAAAGCACG | 0.273 |
| TCTAGTTGGTCACGGACGTCACACACGACGGGTA | 0.211 |
| TAGCCTAGGTCATTGCGCCAGTATAGTACGCATC | 0.632 |
| TCTTTTAGATCAAGCAGGTTAAGAAAGCCTGAGT | 0.409 |
| CATACAGGGTCAGCTAGGCCACAGTAGGGACGGC | 0.444 |
| GCTAGTTGGTCAGTAAAAGGTCACACGCCGGTCG | 0.629 |
| ACAGACAAGTGAGTGAAGGTAACTCAGCTGGACG | -0.342 |
| CCTACTGGGCCATTCAGAGGTCTTTGATCATATG | -0.94 |
| CCGACTGGGGTAGAAAGGTTACCATACCATCCGG | -1.02 |
| CCGACTGGGGCATAAGGTTAGCATAAGCCAGCCC | -1.19 |
| CGTCAAAGTTCCACTAAGGTAACGTAAAGCACGC | 0.0274 |
| CCGACTGGGGCAGATAGGTTACCATACCATCCGG | -1.16 |

| Sequence | PBM binding z-score |
| --- | --- |
| CATACAGGGTCAGCTAGGCGAGAGTAGGGACGGC | 0.134 |
| GGAACGAGGGCAAGTTGATCGCAGAGTTTGATGG | -0.392 |
| ACAGACAGGTGATGAAGCTAACTCAGGCTATCAT | -0.446 |
| GCATATAGGTAATACAAGGTAAAAGTCCGATTGT | -0.093 |
| TCTGGGAGGACACGAAAGGTCAGAGCTCGACATC | 0.345 |
| CCGACTGGGGCAAAGTTACCATAACGCACAGCCA | -0.945 |
| AGAATGAGGTTAAGATGAGGGAAACAGAATACAT | 0.124 |
| ATATGTAGATTATCGGGTCATTCAGTTTGCGCAT | 0.87 |
| TCATATTGGTAAAGGTGAAAGTCGAACGATATGA | 0.0352 |
| TCTCGGAGCACACGAAGGTCAGAGCTTTCCAGAG | -1.73 |
| CAAACTAGGTCAAGAGATCAAAGTCCGCTTCCCG | 0.064 |
| ATCGAAAGGTCGAGGGTGAGTATACCCACCCGAA | 0.248 |
| CAGCCTAGGTCAGGGCCAGTATTGGAGGAACGTT | -1.11 |
| ATCGAAAGGTCGAAGGTGAGTGTACCCACCCGAA | 0.755 |
| CGAACTAGGTTAAGGACAGTGAATCTCCGCACGC | -0.661 |
| TCATATAGGTAATACAGGTGAAAGCCGGCATCTA | -0.105 |
| CCTGCTAGGTCATCGTCAGCTAATCTACAGTATG | -0.413 |
| TCTTGGAGATCAACAGGAGGTTAAGAAAGATCGA | -0.782 |
| GCGACTGGGGCAAAGCAGGTTACCATAAGGTTGG | -1.39 |
| TAGCCTAGGTCATGGACCAGTATACCACGCGAAC | -0.208 |
